Experimental findings from ChEMBL document CHEMBL4513216, “Probing the Open Global Health Chemical Diversity Library for Multistage-Active Starting Points for Next-Generation Antimalarials” (ACS Infect Dis, 2020) are described below.

SMILES strings stand for the structures. About 8,600 (12%) of roughly 69,000 compounds showed an effect of 50% or more. The entries come from a sample that favours strong results as a whole.

In the assay the test system is Plasmodium berghei. The assay can be described thus: Screen against P. berghei liver stage (PbLuc), transformed with Luciferase, at 10uM. It counts as functional, HepG2. Conditions: tested at 10 uM.
Take `O=C(CCc1cccs1)N1CCc2[nH]nc(COc3ccccc3)c2C1`: the INHIBITION was 36.7%. Take `CC(C)c1noc(C(C)N2CCN(Cc3noc(C(C)(C)C)n3)CC2)n1` (configuration not stated): the INHIBITION is recorded as -35.7%. For `O=C(NCc1ccccc1)N1CCC2(CC(=O)N(c3ccccc3)C2)C1` (configuration not stated), the INHIBITION is given as -14.7%. As to `Cc1ncccc1C(=O)NCC(C)Oc1ccc(F)cc1` (configuration not stated), the INHIBITION is reported as 10.1%. `CC(C(=O)N1CCCCC1)N1CCN(c2nccs2)CC1` (configuration not stated): the INHIBITION was 41.3%. For the molecule `COc1cccc([C@H]2CN(C(=O)c3ccccc3)[C@@H]3CCCN[C@H]23)c1`, the INHIBITION was determined as 55.6%. Take `O=C(O)c1ccc(N2CCC(Oc3cccc(F)c3)CC2)nc1`: the INHIBITION was 32.2%. For `c1cncc(OCc2noc3c2CN(Cc2cccs2)CC3)c1`, the INHIBITION is -26.5%.

`Clc1ccc2cccnc2c1CN1CCCCC1Cn1cncn1` (configuration not stated): the INHIBITION worked out at 45.65%. In the case of `CC(C)c1cc2c(s1)NC(c1ccccc1)NC2=O` (configuration not stated), the INHIBITION came to 9.63%. The value for `COCC(=O)N1CCc2cccc(S(=O)(=O)N3CCOCC3)c2C1` was 33.9%; that for `O=C(C1CC(=O)N(C2CC2)C1)N1CCC(Oc2ccccc2Cl)CC1` (configuration not stated) was -6.88%; that for `N#Cc1cccnc1OC1CCN(S(=O)(=O)c2ccc(F)c(Cl)c2)CC1` was 64.3%. With `CC(C)(C)c1cc(NC(=O)CN2CCc3cncnc3C2)on1`, the INHIBITION worked out at -9.76%. The value for `CCc1nc(NS(=O)(=O)c2ccc(C)cc2Cl)no1` was 4.74%; that for `CC(=O)NCCNC(=O)c1sccc1Br` was 28.5%; that for `CN(C)CCN1CC[C@@H]2[C@@H]1CCN2C(=O)c1cccc(Cl)c1` was 40.4%. Turning to `c1cnc(N2CCCC(c3csc(Nc4cnccn4)n3)C2)nc1` (configuration not stated), the INHIBITION is on record as 61.3%.

For `CCC(=O)NCC1(O)CCC(C(C)(C)C)CC1` (configuration not stated), the INHIBITION was -5.92%. Then `O=C([C@H]1CCS(=O)(=O)[C@@H]2CN(CCc3ccccc3)C[C@H]12)N1CCCC1`, with 39.3%; and `O=C(COCC(F)(F)C(F)F)N1CCC2(CCCN(CCO)C2=O)C1` (configuration not stated), with -8.97%.

As for `CC1CN(C)CCN1Cc1cccc(C(=O)N(C)C)c1` (configuration not stated), the INHIBITION worked out at -32%. On to `COCCN(Cc1ccco1)Cc1nc(-c2ccccc2)no1`, for which the INHIBITION was determined as -10.1%. With `CC(C)c1ccc(O)c(C(=O)N2CCN(Cc3cscn3)CC2)c1`, the INHIBITION came to 54.9%. For the molecule `c1ccc2nc(N3CCCC3)c(NCc3nnc4n3CCC4)nc2c1`, the INHIBITION was 16.1%. Turning to `CCCNC(=O)c1[nH]nc(C2CC2)c1Br`, the INHIBITION is listed as -59.9%. As to `O=C(Cc1ccccc1Cl)Nc1cnn(C2CCOC2)c1` (configuration not stated), the INHIBITION is listed as 51.8%. `CCCN(CCC)c1ncc(S(=O)(=O)c2ccccc2)c(N)n1`: the INHIBITION is listed as 52.4%.

For `CS(=O)(=O)c1cccc(OCC(=O)N2CCCC2c2ccccc2Cl)c1` (configuration not stated), the INHIBITION was 85.2%. Then `O=C(c1cc(C2CCCCC2)no1)N1C[C@H]2CC(O)C[C@H]2C1` (some centres not stated), with -15.1%; and `CN(Cc1cccnc1)[C@@H]1CN(C(=O)c2ccco2)[C@@H]2CCCO[C@H]12`, with 3.17%; and `CCS(=O)(=O)N1Cc2c(Cn3cccc3)nn(C(C)C)c2C1`, with 12.1%.

Take `CC(c1ccco1)n1cc(-c2cc(CN3CCCC3)cs2)nn1` (configuration not stated): the INHIBITION is recorded as 5.23%. For the molecule `CN1CCN(C(=O)[C@H]2C[C@@H]3CN(c4ncc(F)cn4)C[C@@H]3N2C)CC1`, the INHIBITION was determined as -1.15%. Regarding `CCCc1nc(CNc2cc(CS(C)(=O)=O)ccc2Cl)no1`, the INHIBITION turned out to be 52.2%. Regarding `COc1ccc(C(=O)N2C[C@@H](c3ccccc3)[C@@H]3NCCCC[C@@H]32)cc1`, the INHIBITION came out at 15.9%. For the molecule `c1cc2n(n1)CC(CNCc1ccc(OC3CCCC3)nc1)CN2` (configuration not stated), the INHIBITION came out at 41.5%. `Cc1ccc([C@]2(O)CC[C@H]3CN(Cc4cccnc4)C[C@H]32)nc1`: the INHIBITION is reported as 41.2%.

Consider `Cn1cc(NC(=O)c2cccc(C(F)(F)F)c2)c(=O)n(C)c1=O`, for which the INHIBITION is recorded as 15%. For `Cc1cc(C)nc(C2CCN(C3CCCCC3)C2)n1` (configuration not stated), the INHIBITION is -36.4%. As for `Cc1ccc(C)c(C(C(=O)O)N2CCCN(Cc3ccccn3)CC2)c1` (configuration not stated), the INHIBITION was 0.139%. As to `Cc1nccn1CCC1CCCCN1C(=O)c1ccc2nonc2c1` (configuration not stated), the INHIBITION was found to be -17.5%. As to `O=C(NCCc1nnc2n1CCC2)NCC1(c2cccc(F)c2)CC1`, the INHIBITION was determined as -36.3%. Turning to `Cc1cc(N2CCN(C(=O)c3cc(Cl)c[nH]3)CC2)nc(C)n1`, the INHIBITION worked out at 5.76%. The value for `O=C(O)c1cncc(Cc2ccccc2F)c1` was -8.58%; that for `Cc1c(F)cccc1S(=O)(=O)N(C)CC(C)O` (configuration not stated) was -37.6%. Regarding `Cc1cc(-c2cnc(N3CCCCCC3)nc2-c2cccnc2C)on1`, the INHIBITION was 59.3%.

Consider `Cc1oncc1C(=O)NCc1cc(=O)n2c(n1)CN(C(C)C)CCC2`, for which the INHIBITION is reported as 35.4%.

Consider `Cn1cnc2c1CCN(Cc1nc(-c3ccsc3)no1)C2`, for which the INHIBITION came out at 52.7%.

For `COCCN1CC[C@@H](O)[C@@H]1Cc1ccccc1`, the INHIBITION amounted to 6.32%. `Cc1nccn1-c1ccc(=O)n(CCNC(=O)c2ccncc2)n1`: the INHIBITION was found to be 10.5%. With `COCCNc1c(-c2ccc(Cl)cc2)c(=O)c1=O`, the INHIBITION worked out at 24.5%. As for `CC(=O)N1CCN(C(C)C)CC(COc2ccccc2)C1` (configuration not stated), the INHIBITION is recorded as -6.92%.

Regarding `CN(C)c1cnnc(N2CCN(C(=O)CCC3CCCCC3)CC2)c1`, the INHIBITION is 76.7%. For the molecule `O=C(Nc1ccccc1Cl)N1CCN(CC2CC2)[C@@H]2CS(=O)(=O)C[C@@H]21`, the INHIBITION is listed as 52.2%. Regarding `O=C(N1CCOCC1)N1CCc2ncnc(NC3CCC3)c2CC1`, the INHIBITION turned out to be -2.35%.

With `Cc1nc(CN2CCN(Cc3nccn3C)CC2)no1`, the INHIBITION is listed as 33.7%.

As for `Cc1cc(C)c(C(=O)NC(c2nnc3n2CCNCC3)C(C)C)c(C)c1` (configuration not stated), the INHIBITION came out at 37.7%. On to `COC1CCN(C(=O)NCC(N)=O)CC(=O)N(C)c2ccccc21` (configuration not stated), for which the INHIBITION was 16.2%. In the case of `Cc1cc2ccccc2n1CC(=O)NC(C)C(=O)N1CCOCC1` (configuration not stated), the INHIBITION was -7.83%. With `Cc1cnn(CC2CCCCN2C(=O)Cc2ccc(C#N)cc2)c1` (configuration not stated), the INHIBITION stood at 2.97%. Then `Cc1nccn1C1CCCN(C(=O)c2cc(O)nc3ccccc23)C1` (configuration not stated), with 52.7%.

`Cc1nncn1CCNC(=O)C(C)(C)c1cccc(Cl)c1`: the INHIBITION is reported as 24.3%. `CNC(=O)c1sccc1N(C)S(=O)(=O)c1ccc(Cl)cc1`: the INHIBITION amounted to 84.7%. Regarding `COc1ccc(C(O)CNC(=O)NCCc2csc(C)n2)cc1` (configuration not stated), the INHIBITION stood at 44.1%. As to `CNc1ccc(CC2CCCN(C(=O)c3scnc3C)C2)nn1` (configuration not stated), the INHIBITION is 26.3%. For the molecule `CC(C)Oc1ccc(C(=O)N2CCCSCC2CN(C)C)cc1` (configuration not stated), the INHIBITION is 36.6%.

For the molecule `CCOc1cc(C(=O)N2CCCC(c3nc(C)c(C)s3)C2)ccn1` (configuration not stated), the INHIBITION is 48.4%. Consider `CN1CCN(C(=O)[C@H]2C[C@H]3[C@H](CCN3Cc3cccs3)O2)CC1`, for which the INHIBITION worked out at -7.24%. Consider `O=C(NCCc1cccs1)[C@H]1CO[C@H]2CCN(CC3CC3)C[C@H]2C1`, for which the INHIBITION is listed as 17.7%. On to `CN(Cc1cnn(C)c1)C(=O)NCc1nnc2n1CCC2`, for which the INHIBITION came to -22.6%. Take `CCCc1nc(CN(CC)C(=O)c2ccc(S(C)(=O)=O)cc2)no1`: the INHIBITION is on record as 19.8%. As for `CN(C)C(=O)c1ccc(NCCNc2ccc3ccccc3n2)nc1`, the INHIBITION is listed as 8.13%. For `CNc1cccc(C2CCCN(C(=O)c3cccnc3)C2)n1` (configuration not stated), the INHIBITION came out at 35.2%. With `O=C(c1ccc2occc2c1)N1CCC(C(=O)O)(n2cccn2)CC1`, the INHIBITION is 60%.

Take `COCCCNC(=O)CN1CCSC(c2ccccc2)C1` (configuration not stated): the INHIBITION amounted to 3.88%. For `CCn1cc(-c2nn3c(C(F)(F)F)nnc3s2)c(C)n1`, the INHIBITION is reported as 4.12%. Then `O[C@@H]1CC(CNCc2ccccn2)(COc2cccnc2)C[C@@H]1O` (some centres not stated), with -36%; and `CC(C)c1ncncc1C(=O)NCCN1CCOCC1`, with -1.33%; and `CCN(CC)c1ccc(CNS(=O)(=O)C2CCOCC2)cc1F`, with 62.9%. As for `CC1CN(C)c2ccccc2CN1C(=O)NCc1ccon1` (configuration not stated), the INHIBITION was determined as 4.6%. Consider `CN1N=C(C(=O)N2CCCC(CCc3c(F)cccc3F)C2)CCC1=O` (configuration not stated), for which the INHIBITION was 0.139%.

On to `Cn1cnc2c1CCN(Cc1csc(-c3ccccc3F)n1)C2`, for which the INHIBITION worked out at 70.7%. `Cc1nc(C(C)C)sc1C(=O)N1CCN(C2CN3CCC2CC3)CC1` (configuration not stated): the INHIBITION turned out to be -6.91%.

On to `CCCC(O)CN1CCC(=O)N(CCOC)Cc2ccccc21` (configuration not stated), for which the INHIBITION was found to be 6.34%. Take `CC(C)OCCCNC(=O)CN1CCN(c2nccs2)C(C)C1` (configuration not stated): the INHIBITION was determined as -27.5%. In the case of `Fc1ccc(OCCCNC2=NCCCN2)cc1`, the INHIBITION is 35.4%.

With `Cc1ccoc1C(=O)NC1CCN(Cc2cccc3c2OCCO3)CC1`, the INHIBITION is reported as 52.1%. As to `O=C(CN(CC(O)c1ccc(F)cc1)C1CC1)NCc1cccs1` (configuration not stated), the INHIBITION worked out at 65.4%.

On to `CNc1nc(C2CCCCN2C(=O)C(C)(C)OC)nc2c1CN(C)CC2` (configuration not stated), for which the INHIBITION is listed as 38.2%. For `O=C(c1cn(CC(=O)N2CCCCCC2)c2ccccc12)C1CC1`, the INHIBITION is recorded as 27.8%.

Consider `c1ccc(NC[C@@H]2CCC[C@@H]3CN(Cc4csnn4)C[C@@H]32)nc1`, for which the INHIBITION was determined as 15.9%. Regarding `CC(C)[C@@H]1CN(Cc2ccsc2)C[C@H]1NS(=O)(=O)N(C)C`, the INHIBITION amounted to 50.1%. For `O=C(CN1CCC(c2nnc(C(F)(F)F)o2)CC1)NCc1ccccc1`, the INHIBITION amounted to -3.48%.

Take `O=C1CC[C@H]2[C@H](CCN2C(=O)c2ccc[nH]2)N1CCN1CCOCC1`: the INHIBITION was -14.4%. Take `Cc1nc(NCc2nccn2C)cc(C2COCCN2)n1` (configuration not stated): the INHIBITION came to 23.375%. As for `Cc1nc2n(n1)CC(NCC(=O)NCCC1=CCCCC1)CC2` (configuration not stated), the INHIBITION came out at 40.4%. On to `CC(O)c1cn(Cc2ccc(F)cc2)nn1` (configuration not stated), for which the INHIBITION is recorded as 23.6%. The value for `Cc1noc([C@H]2C[C@H]3OCC[C@H]3N(Cc3ccc4c(c3)OCO4)C2)n1` was 17.6%; that for `Cc1ccccc1CSc1nc(N)cc(N2C[C@H](O)[C@@H](N(C)C)C2)n1` was 58.2%. Regarding `Cc1ccnc(C2CN(c3ncccn3)C2)n1`, the INHIBITION was found to be 25.15%. In the case of `Cn1cccc1C(=O)N1C[C@@H](OCc2cccnc2)[C@H]2OCCC[C@H]21`, the INHIBITION is recorded as 41.3%.
